HepG2 viability: kills HepG2 cells in TGF-b inhibitor counter-screen. HepG2 CAGA-GFP viability, ATP luminescence, 18 h. Potency, µM (highest dose often 46.1 µM), inactives show top-dose activity change, negative = cytotoxicity, most hits filed as cytotoxic. 0.76% of 410,000 active. AID 588856; note: potency is the fitted concentration of half-maximal effect
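CellTiter-Glo luminescence gave cytotoxicity after 18 hours at 37 degrees C. The cells were HepG2 CAGA-GFP in 1% FBS DMEM, stimulated with 500 pg/mL TGF-beta after compound addition. %Activity was normalised to no-cell wells (complete cell-killing) and DMSO (no toxicity), and curves were fitted and classified.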
D3 antag: blocks the human D3 dopamine receptor | max response, negative = inhibition, % | 2.5% of 360,000 active | P35462 | D3R cells, DiscoveRx beta-arrestin luminescence, antagonist mode; active compounds read low; in the data active = max response below about -50%; inconclusive = no clear call, values can overlap the other calls; note: % is set by controls: 0 for no effect and ±100 for the full control effect
Target sequence (P35462 whole entry, looked up): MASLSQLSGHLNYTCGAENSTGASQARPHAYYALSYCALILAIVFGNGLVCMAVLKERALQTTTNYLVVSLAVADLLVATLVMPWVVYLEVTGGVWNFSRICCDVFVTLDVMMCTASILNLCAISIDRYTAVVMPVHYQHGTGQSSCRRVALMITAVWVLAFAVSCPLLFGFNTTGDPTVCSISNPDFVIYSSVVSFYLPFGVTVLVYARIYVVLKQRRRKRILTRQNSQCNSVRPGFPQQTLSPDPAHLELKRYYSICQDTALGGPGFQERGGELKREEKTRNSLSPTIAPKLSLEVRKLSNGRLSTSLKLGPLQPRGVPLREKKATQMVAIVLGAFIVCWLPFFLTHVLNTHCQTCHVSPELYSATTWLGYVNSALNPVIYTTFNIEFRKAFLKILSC
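Cells plated overnight at 1500 cells/well, then exposed to library compounds with dopamine controls for 90 minutes at 37 degrees C. DiscoveRx reagent added for 30–60 minutes at room temperature; luminescence read, quantitative HTS format.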
ATXN2 expr inh: reduces ATXN2 reporter expression in HEK-293 cells. HEK-293 ATXN2-luciferase reporter, luminescence, 24 h. Potency, µM (highest dose often 57 µM), without a hit: at the highest dose activity change, negative = inhibition, actives largely listed as inhibitors. 0.72% of 360,000 active. AID 1745845; note: potency is the fitted concentration of half-maximal effect; % is set by controls: 0 for no effect and ±100 for the full control effect; nearly all actives have a fitted effect of over 55% in size
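ATXN2-luciferase reporter cells (luciferase flanked by upstream and downstream ATXN2 gene portions) were treated 24 h at 37 °C with compounds at up to 57 uM. SteadyGlo luminescence gave expression; GF-AFC fluorescence gave viability.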
S2 tox: viability counter-screen for ATXN expression inhibitors | Potency, µM (top dose mostly 56.7 µM), usual class: cytotoxic | S2 cells (HEK-293 line with an ATXN2-luciferase reporter) viability, CellTiter-Fluor protease fluorescence, 24 h | 0.49% of 400,000 active; note: potency is the fitted concentration of half-maximal effect; nearly all actives have a fitted effect of over 40% in size
TGFb inhibitor: inhibitors of TGF-b signaling; 1.2% of 410,000 active; Potency, µM (highest dose often 46.1 µM), without a hit: at the highest dose activity, negative = inhibition, most hits filed as inhibitors; HepG2 CAGA-GFP TGF-b/SMAD3 reporter, GFP fluorescence, 18 h; TGF-beta stimulated, 500 pg/mL final; note: potency is the fitted concentration of half-maximal effect; % is set by controls: 0 for no effect and ±100 for the full control effect; nearly all actives have a fitted effect of over 65% in size
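Read-out: total well GFP (ex488/em500-530) summed from mean per-cell fluorescence. Cells: HEPG2 CAGA-GFP, 1% FBS DMEM, 18 h at 37 degrees C with 500 pg/mL final TGF-beta. Unstimulated wells served as the full-inhibition control; stimulated DMSO wells = 0%.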
DRD3 agonist: activates the human D3 dopamine receptor | D3R DiscoveRx beta-arrestin cells, luminescence, 90 min | AID 652048 | max activation, % | 0.58% of 410,000 active; in the data active = max activation above about 30%; note: 0% is about no effect
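Agonist-mode cell screen: cells plated at 1500/well and incubated overnight at 37 °C, then exposed to library compounds for 90 min at 37 °C. Detection reagent was added for 30–60 min at room temperature, and luminescence was read.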
The depositor's hits bear a star; i = inactive; ? = inconclusive; · = no result shown; ! = not confirmed by another sample. An excerpt weighted towards active compounds, which were near 4.8% of everything screened. Unless noted, calls come from the whole dose curve; as a rule, active = well fitted curve in the direction sought with a large enough effect; inconclusive = small, poorly fitted or top-dose-only effect, or another doubt; inactive = no such curve, though single readings can be large; an effect the other way counts as inactive or inconclusive.

SMILES	HepG2 viability	D3 antag	ATXN2 expr inh	S2 tox	TGFb inhibitor	DRD3 agonist
Cc1ccc(NC(=O)Cn2c(=O)n(CCC(=O)N3CCc4ccccc4C3)c(=O)c3ccccc32)cc1	7%	·	13%	i	23%	-8
N#C/C(N=Nc1ccccc1O)=N\Nc1ccccc1O	-67%	-2	?	16µM*	?	11
Cc1ccccc1-n1nc(C)c2cc(C(=O)NCc3cccnc3)sc21	-15%	-60*	-26%	?	-14%	-50
O=C(CCN1CCN(c2ccc(F)cc2)CC1)Nc1ccccc1F	-14%	-5	-4%	i	1%	-4
COc1cc(CNCCSc2nnnn2C)ccc1OCc1ccccc1C	3%	·	21%	i	-10%	-7
C/C(=N\NC(=S)NCC(C)(C)C)c1cc(F)cc(F)c1O	-13%	-88*	?	?	?	-13
COc1ccc2ccccc2c1CN1CCN(Cc2ccccc2)CC1	-45%	-71*	-25%	i	?	-30
CCOC(=O)c1oc2ccccc2c1CN1CCN(C(=O)c2ccccc2)CC1	-25%	20	-9%	i	-18%	4
COc1ccc(NC(=O)c2cc3ccccc3cc2O)cc1	-71%	-61*	77%	·	?	-9
c1ccc(CNc2nc(N3CCN(Cc4ccccc4)CC3)nc3ccccc23)cc1	28µM*	-93*	?	i	?	-30
Cc1c(C(=O)N(C)Cc2cscn2)sc2ncnc(NC[C@H]3CCc4ccccc4O3)c12	·	·	·	i	·	·
CCN(CC)CCCCNc1nc2cc(Cl)c(Cl)cc2nc1-c1ccc(-c2cccs2)s1	·	·	22µM*	·	·	·
O=C(NCCc1ccccc1)C1CCN(S(=O)(=O)N2CCCCC2)CC1	0%	-15	4%	i	5%	-1
COc1ccc(N2C(=O)C(CC(=O)Nc3ccccc3)N(CCC3=CCCCC3)C2=O)cc1 (stereo unspecified)	2%	·	6%	i	1%	-8
O=c1c2ccccc2cnn1-c1nc2ccccc2[nH]1	2µM*	1	0.56µM*	i	-22%	0
Cc1cc(C(=O)NCCCn2ccnc2)sc1-c1ccccc1	-2%	-70*	-2%	i	4%	-58
C#CCN(C[C@@H]1[C@@H](OC(=O)NC2CC2)[C@@H](OC(=O)NC2CC2)CN(C(=O)OC(C)C)N1C(=O)OC(C)C)S(=O)(=O)c1ccc(C)cc1	-7%	-8	-8%	?	-11%	-12
Cc1ccccc1C(=O)Nc1ccc(C(=O)OCc2cc(=O)n3c4c(sc3n2)CCCC4)cc1	8.9µM*	·	·	·	11µM*	-11
NC(=O)CC(NC(=O)Cc1cccc2ccccc12)c1ccc(NC2CCCCCCC2)c([N+](=O)[O-])c1 (stereo unspecified)	-3%	-61*	-17%	?	3%	-35
CCOC(=O)C1CCN(C(=O)c2ccc3c(c2)N=C(CC)c2cc(C)ccc2S3)CC1	-21%	·	-28%	i	10µM*	-9
COc1cc(C#Cc2c(-c3cncn3C)n(C)c3ccc(-c4cnc(N5CCOCC5)nc4)cc23)cc(OC)c1	-16%	93	?	i	-19%	0
CCOc1ccc(C(=O)Nc2ccc3nc(SCC(=O)N4CCOCC4)sc3c2)cc1	-9%	·	·	·	0%	7
COC(=O)C1(Cc2cc(-c3ccccc3)no2)CCN(C(=O)OC(C)(C)C)CC1	-28%	30	12%	?	?	14
CCc1ccc(NC(=O)CCn2c(-c3ccc(OC)cc3)cc(C(C)=O)c2C)cc1	-16%	·	·	·	-22%	1
COc1ccc(-c2cn3c(n2)sc2cc(C(=O)NCc4ccccc4)ccc23)cc1	-12%	·	·	·	-16%	0
SMILES	HepG2 viability	D3 antag	ATXN2 expr inh	S2 tox	TGFb inhibitor	DRD3 agonist
COCCNC(=O)C(c1ccc(C)cc1)N(Cc1ccccc1)C(=O)CCC(=O)Nc1ccccn1 (stereo unspecified)	40%	-8	-10%	i	22%	-4
Cc1c(Cl)cccc1NC(=O)CCS(=O)(=O)c1ccc2c(c1)CC(C)N2C(=O)C1CC1 (stereo unspecified)	-3%	·	·	·	1%	1
CN(C)CCCN(C(=O)c1ccc(S(=O)(=O)N(C)Cc2ccccc2)cc1)c1nc2cc3c(cc2s1)OCO3	-101%	-9	?	?	?	-11
CCNC(=O)c1cc(NC(=O)COC)cc2nc(-c3ccncc3)n(C)c12	·	·	·	i	·	·
CCn1c(=O)cc(OCC(=O)N2CCN(c3ccc(C)cc3)C(C)C2)c2ccccc21 (stereo unspecified)	-41%	·	?	·	?	8
CCc1ccc(CNC(=O)c2ccc(-n3c(C)cc4c3CCC(C)C4)cc2)cc1 (stereo unspecified)	-31%	·	-9%	?	1%	1
CC1(C)Cc2cccc(C(=O)NC3CCN(Cc4ccccc4)CC3)c2O1	6%	-77*	-8%	i	15%	-10
COC(=O)c1ccc(OCC2c3cc(OC)c(OC)cc3CCN2C(=O)c2cccc(C)c2)cc1 (stereo unspecified)	-15%	·	?	i	?	1
CCOc1ccc(/C(O)=C2/C(=O)C(=O)N(c3ncccn3)C2c2ccc(C)cc2)cc1 (stereo unspecified)	-17%	-21	15%	·	1%	31*
COc1ccc(-c2cc(C(F)(F)F)n3nc(C(=O)O)cc3n2)cc1OC	-4%	-13	-22%	i	18%	-6
CCCCN(CC)CCNC(=O)c1cc2c(-c3ccc(Cl)cc3)nn(C)c2s1	20µM*!	-62*	?	·	?	-13
COc1ccccc1-c1nnc(N)s1	19%	-1	-4%	i	5%	13
CCCn1cc(CN2CCCC(C(=O)c3ccc4c(c3)OCO4)C2)c(C)n1 (stereo unspecified)	-4%	-53*	1%	i	-13%	-21
CC1CCCC(C)N1/N=C/c1cc(Br)cc(Br)c1O (stereo unspecified)	-11%	-62*	5%	i	-18%	-9
COc1ccc(CN2CCOc3ccc(CN4CCC(Oc5cccnc5)CC4)cc3C2)cc1	·	·	·	i	·	·
Cc1noc(C)c1S(=O)(=O)N1CCN(c2ccc(Cl)cc2)CC1	5µM*	-10	-9%	i	-8%	5
CCOc1ccc(NC(=O)c2ccc3c(c2)CCN3S(=O)(=O)c2ccc(Cl)cc2)cc1	1%	·	-14%	?	0%	7
COc1ccc(C(CNC(=O)c2oc3ccccc3c2C)N2CCCC2)cc1 (stereo unspecified)	-29%	?	-6%	i	0%	-18
Cc1cccc2c1-c1sc(C(=O)N(C)c3cccc(Cl)c3)cc1CO2	-25%	·	1%	i	?	-1
